KKLEB tox: CF airway cell cytotoxicity counter-screen; activity change (cytotoxicity), % at 5 µM; KKLEB CF airway cells viability, ATPlite luminescence, overnight; hits give low values; cells stimulated with P. aeruginosa culture filtrate; 360,000 tested, 0.36% active;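 active = corrected activity change at or below -50% at 5 µM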
LGR2 antag: Drosophila LGR2 receptor signaling inhibition. HEK293 LGR2, CRE-luciferase, bursicon-stimulated, 4 h. inhibition, % at 9.99 µM. 380,000 tested, 0.35% active. AID 720647;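 active = drop in luminescence signal, shown as inhibition above about 50% in the replicate tests, limit read from the data, passing the limit was not always enough; inconclusive = probably only some replicates passing the limit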;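 note: agonist challenge used bursicon conditioned medium at about half maximal strength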
hiPSC survival: enhancers of human iPSC single-cell survival. hiPSC single-cell survival, ATPlite luminescence; 100% = ROCK inhibitor wells, 0% = DMSO. survival enhancement, % at 20 µM. 360,000 tested, 0.044% active. AID 602274; in the data active = survival enhancement above about 18%;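 note: cells exposed to compounds for 16 hours before the ATP read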
HIF-2a inh: HIF-2a inhibition; 786-0 RCC cells HIF-2a reporter, luciferase luminescence, overnight; AID 624352; 360,000 tested, 0.72% active; inhibition, % at 18.8 µM;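 active = inhibition of the luminescence signal of 40% or more relative to plate controls, in a single-dose primary screen at 18.75 µM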
TWEAK Fn14 block: blocks TWEAK-Fn14 interaction in a reporter cell assay | TWEAK-stimulated Fn14 reporter cells, luciferase luminescence, 8 h | AID 1159606 | 360,000 tested, 2% active | inhibition, % at 10 µM; in the data active = inhibition above about 50%
CF NFkB block: inhibitors of cystic fibrosis induced NF-kB; KKLEB NF-kB-GFP reporter, PAF-induced, GFP fluorescence overnight; inhibition, % at 5 µM; 360,000 tested, 0.86% active; AID 588850;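 active = at least 50% inhibition at 5 µM, scaled per plate between neutral and stimulator controls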;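 note: PAF is a Pseudomonas aeruginosa culture filtrate used as stimulus; plate controls were PAF-stimulated DMSO wells for no effect and unstimulated DMSO wells for full effect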
The depositor's hits bear a star; ? = inconclusive; . = no result shown. Sampled rows, rich in hits. Any-hit rate of the full collection: about 2.3%.

SMILES	KKLEB tox	LGR2 antag	hiPSC survival	HIF-2a inh	TWEAK Fn14 block	CF NFkB block
C[C@H]1CN([C@@H](C)CO)C(=O)c2cccc(NC(=O)c3ccncc3)c2O[C@@H]1CN(C)S(=O)(=O)c1cn(C)cn1	.	9.7	.	.	.	.
CC(C)(C)C(=O)Nc1ccc(/C=C/C(=O)c2ccco2)cc1	2.8	17.1	-0.6	-212.4	54.2*	17.7
S=C(NCc1ccccn1)Nc1ccc(Cl)cc1	7.3	.	3.0	-155.5	72.4*	3.7
COc1ccc(NC(=O)N(C)C[C@@H]2Oc3ccc(NS(=O)(=O)c4c(C)noc4C)cc3C(=O)N([C@H](C)CO)C[C@H]2C)cc1	.	-2.4	.	.	.	.
CCOC(=O)c1ccc(NC(=O)NCCc2cnc[nH]2)cc1	9.8	-5.3	0.1	-90.8	60.1*	-23.3
C[C@H](CO)N1C[C@H](C)[C@@H](CN(C)S(=O)(=O)c2cn(C)cn2)Oc2c(NC(=O)Nc3cccc4ccccc34)cccc2C1=O	.	-1.6	.	.	.	.
CC(C)N(C(=O)COC(=O)c1ccccc1C(=O)c1ccc(Cl)c([N+](=O)[O-])c1)C(C)C	-1.4	94.3*	9.7	18.7	35.4	40.9
Cc1n[nH]c(C)c1CCNC(=O)C1CCC(=O)N(CCc2cccc(F)c2)C1 (stereo not drawn)	3.4	-4.1	0.1	9.7	58.0*	-16.2
CO[C@H]1CC[C@@H]2CCN(C)C(=O)[C@@H](C)N(C)C(=O)c3cc(C#N)ccc3OC[C@H]1O2	.	-3.9	.	.	.	.
CC(C)NC(=O)Nc1ccc2c(c1)CC(=O)N([C@H](C)CO)C[C@H](C)[C@@H](CN(C)C)O2	.	16.8	.	.	.	.
CN(C)CCNc1ccc2ncn3c4ccc(O)cc4c(=O)c1c23	-14.1	11.5	-1.4	49.3*	1.8	19.0
Cc1ccc(S(=O)(=O)/N=C(\CN2CCOCC2)N2CCCC2)cc1	9.7	.	2.4	-9.6	-10.5	1.1
C[C@H]1CN([C@@H](C)CO)C(=O)c2cc(NC(=O)C3CC3)ccc2O[C@H]1CN(C)S(=O)(=O)c1ccc(F)cc1	.	4.8	.	.	.	.
C[C@@H](NC(=O)C[C@@H]1CC[C@H](NC(=O)Nc2ccc3c(c2)OCO3)[C@@H](CO)O1)c1ccccc1	.	-3.4	.	.	.	.
O=C(Nc1scc(-c2ccccc2)c1C(=O)O)c1ccccc1F	11.6	.	-0.7	-221.2	3.8	-6.9
COc1ccc(NC(=O)c2cccc(Oc3ccc([N+](=O)[O-])cc3Cl)c2)cc1	-16.2	8.0	0.0	-29.5	58.9*	31.1
O=C(/C=C/c1ccccc1)Nc1scc(-c2ccccc2)c1C(=O)O	-3.9	-9.6	-1.8	-149.7	51.9*	3.7
CCCC#Cc1ccc([C@H]2[C@@H](CO)N(C(C)=O)[C@H]2CNC(=O)C2CCCC2)cc1	.	-3.0	.	.	.	.
CC(=O)N/C(=N\c1nc(C)cc(C)n1)Nc1ccc2ccccc2c1	-4.9	8.8	0.0	-77.3	74.0*	-33.7
O=C(O)COc1ccc(C=C2SC(=S)N(c3ccccc3)C2=O)cc1	2.2	.	-0.1	42.8*	41.1	-3.9
COc1cc(C(C)=O)ccc1OCC(=O)Nc1ccc(C)c(S(=O)(=O)N2CCCCCC2)c1	4.1	45.4	-0.2	29.2	83.8*	11.4
CCCN1CCN(C(=O)c2cc(COc3ccc(F)c(F)c3)on2)CC1	-11.8	-13.4	-0.4	-133.1	-15.5	5.1
CCn1c(SCC(=O)N/N=C/c2ccc(C)o2)nnc1-c1ccc(C)cc1	-15.9	3.6	0.5	9.0	60.9*	10.0
CCCC(=O)Nc1ccc2c(c1)C(=O)N(C)[C@@H]1CC[C@H](CC(=O)NCCc3ccccc3)O[C@@H]1CO2	.	4.2	.	.	.	.
O=C(CC1CS(=O)(=O)CC1CC(=O)Nc1ccc2c(c1)OCCO2)Nc1ccc2c(c1)OCCO2 (stereo not drawn)	-11.0	?	0.0	19.5	91.3*	-13.9
SMILES	KKLEB tox	LGR2 antag	hiPSC survival	HIF-2a inh	TWEAK Fn14 block	CF NFkB block
O=C(Nc1ccncc1)c1cc(S(=O)(=O)N2CCOCC2)ccc1Cl	-12.3	5.5	25.6*	23.2	3.5	4.8
Oc1ccc(N=Cc2ccc(-c3cccs3)s2)cc1	-1.9	59.3*	7.0	3.7	16.6	-1.2
C[C@@H]1CN([C@@H](C)CO)C(=O)c2c(c3ccccc3n2C)-c2ccccc2CO[C@H]1CN(C)Cc1cccc(F)c1	.	30.1	.	.	.	.
N/C(=N\OC(=O)c1ccc(Cl)cc1Cl)c1ccccc1	-48.2	.	-4.5	-69.5	90.8*	-21.1
CO[C@H]1CN(C)C(=O)c2cc(NC(=O)C3CC3)ccc2OC[C@@H](C)N(CCc2ccccc2)C[C@@H]1C	.	6.8	.	.	.	.
Cc1ccc(S(=O)(=O)N(C)C[C@@H]2Oc3ncc(-c4ccccc4)cc3C(=O)N([C@H](C)CO)C[C@H]2C)cc1	.	-2.1	.	.	.	.
CCOc1c(Br)cc(CNc2ccc(N3CCOCC3)cc2)cc1OC	-1.5	5.9	-0.6	-19.4	-1.2	-0.9
CN1[C@@H]2Cn3c(ccc(C4=CCCCC4)c3=O)[C@H]1[C@@H](C(=O)NCc1cc(F)cc(F)c1)[C@@H]2CO	.	-6.6	.	.	.	.
CC(C)(C)OC(=O)NCc1ccc(NC(=O)c2nc[nH]c2C(=O)NCCCCNC(=O)c2[nH]cnc2C(=O)Nc2ccc(CNC(=O)OC(C)(C)C)cc2)cc1	-33.7	.	-3.1	1.1	5.2	76.6*
CCCC(=O)N1CC2(C1)CN(C(=O)C1CCCCC1)[C@H](CO)c1[nH]c3cc(OC)ccc3c12	.	7.2	.	.	.	.
COc1ccc(OC(=O)N2C/C(=C/c3ccccc3)C(=O)/C(=C\c3ccccc3)C2)cc1	-37.4	?	-2.8	59.5*	89.7*	64.3*
Cc1cc(C(=O)CN2CCC(C)CC2)c(C)n1-c1ccccc1F	-8.2	.	-3.3	28.9	81.8*	3.3
C/C=C/c1ccc2c(c1)O[C@H](CN(C)C(C)=O)[C@@H](C)CN([C@@H](C)CO)S2(=O)=O	.	2.3	.	.	.	.
COc1ccc2c(c1)CC=C1C2CCC2(C)C(=O)C(=NO)CC12 (stereo not drawn)	-24.2	-36.1	-2.8	-80.4	-26.2	53.5*
CC1CCCN(C(=O)c2ccc(S(=O)(=O)N3CCC(c4nc5ccccc5s4)CC3)cc2)C1 (stereo not drawn)	-4.3	.	-1.6	-4.5	56.7*	5.4
COc1ccccc1-c1ccc([C@H]2[C@@H](C#N)N(C(=O)C3CCC3)[C@H]2CO)cc1	.	-3.0	.	.	.	.
O=C(NCc1ccc(F)cc1)c1cccc2c1C(=O)c1ccc(N3CCC(Cc4ccccc4)CC3)cc1S2(=O)=O	-9.1	6.4	-0.4	10.4	5.4	-77.2
CC1CCc2nc(N)c(C#N)c(-c3ccncc3)c2C1 (stereo not drawn)	-10.3	.	-1.9	20.2	3.2	-9.3
O=C(NCC1CC1)c1ccc(-c2cn[nH]c2)c2ccoc12	-46.2	-13.3	42.6*	-75.5	-29.0	32.3
COCCNC(=O)c1ccc(-c2cn[nH]c2)c2ccoc12	-19.8	-15.4	31.4*	-27.5	12.8	20.6
C[C@H](CO)N1C[C@H](C)[C@@H](CN(C)C(=O)c2ccc3c(c2)OCO3)Oc2cc(-c3cncnc3)ccc2S1(=O)=O	.	0.5	.	.	.	.
CC(/C=C1\SC(=S)N(c2ccc(C(=O)O)cc2)C1=O)=C\c1ccccc1	0.6	12.6	1.7	51.4*	58.5*	-9.9
CCc1ccc(OCC(=O)O/N=C(\N)c2ccccn2)cc1	-24.3	-35.6	0.9	-258.1	-12.0	18.8
COc1ccccc1C(=O)NNC(=O)c1cccc(F)c1	1.9	1.9	-1.7	-65.7	66.8*	-12.8
